This passage reports Potency and IC50 (viability decrease) results from PubChem BioAssay (NCATS).

A short description of assay [1]: qHTS assay for measurement of the activity of small molecule inhibitors on Zika virus induced Caspase-3 activity in human iPSC derived neural progenitor cells (hNPCs) (AID 1224857). Also: nearly all actives have a fitted effect of over 65% in size. Summed up: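 After overnight (16–20 h) culture at 350 cells/well, hNPCs get compound, then ZIKV 2 FFU/cell one hour later. Six hours on, Caspase-Glo 3/7 is added and luminescence measured.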

The nature of assay [2]: qHTS assay for measurement of the activity of small molecule inhibitors on Zika virus induced Caspase-3 activity in human astrocytoma cells (AID 1224859). Summed up:
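Inhibition of Zika-induced caspase-3/7 activity: SNB-19 cells, 1 h compound pretreatment, ZIKV 2 FFU/cell for 6 h at 37 C, Caspase-Glo luminescence read-out.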

A short description of assay [3]: qHTS Screen of the MIPE 4.0 Collection Against Ewings Sarcoma (RDES) (AID 1259252). Also: nearly all actives have a fitted effect of over 35% in size. Also: potency is read from the fitted curve at half-maximal effect. Summed up:
(§1)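 Measured: ATP luminescence (CellTiter-Glo) 10 min after reagent addition, following 48 h drug treatment. Relative luciferase units converted to percent activity, with no-cell wells as full and DMSO wells as zero inhibition.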

A short description of assay [4]: qHTS Screen of the MIPE 4.0 Collection Against Ewings Sarcoma (TC71) (AID 1259253). Also: nearly all actives have a fitted effect of over 40% in size. Also: potency is read from the fitted curve at half-maximal effect. The procedure, abridged:
as §1

Assay [5] in a line: qHTS Screen of the MIPE 4.0 Collection Against Ewings Sarcoma (EW8) (AID 1259255). Also: nearly all actives have a fitted effect of over 35% in size. Also: potency is read from the fitted curve at half-maximal effect. Summed up:
as §1

A short description of assay [6]: qHTS Screen of the MIPE 4.0 Collection Against Ewings Sarcoma (TC32) (AID 1259256). Also: nearly all actives have a fitted effect of over 45% in size. Also: potency is read from the fitted curve at half-maximal effect. The procedure, abridged: as §1
Assay [7] in a line: Identifying Small Molecule Inhibitors of Pancreatic Cancer Stem Cells (SN12C, Adherent) (AID 1259358).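 Also: cell survival measured after 48 h of compound exposure.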 Also: potency is read from the fitted curve at half-maximal effect. Summed up:
(§2)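 After a 4 h attachment period, compounds were pinned into wells and cultures held 48 h under standard incubator conditions. Viability was then measured as CellTiter-Glo luminescence following 10 min at room temperature.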

Assay [8] is described as follows: Identifying Small Molecule Inhibitors of Pancreatic Cancer Stem Cells (SN12C, Spheroid) (AID 1259360). Also: potency is read from the fitted curve at half-maximal effect. The note with it: Potency: SN12C spheroid viability. The procedure, abridged:
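Monolayer and spheroid cultures are compared. Spheroids form over 14 days in stem cell medium on hydrogel-coated low-attachment plates, then are exposed to compound for 48 h before CellTiter-Glo luminescence.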

Assay [9] in a line: Identifying Small Molecule Inhibitors of Pancreatic Cancer Stem Cells (Panc1, Adherent) (AID 1259362). Also: potency is read from the fitted curve at half-maximal effect. Conditions: Potency: viability. Summed up:
as §2

Assay [10] in a line: P-glycoprotein substrates identified in KB-8-5-11 adenocarcinoma cell line, qHTS therapeutic library screen (AID 1346987). Also: nearly all actives have a fitted effect of over 65% in size. Also: potency is read from the fitted curve at half-maximal effect. Summed up: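 Steps: plate 500 KB-8-5-11 cells/well in DMEM + 10% FCS (colchicine removed); pin compounds in dose-response; incubate 72 h, 37 degree C, 5% CO2; add CellTiter-Glo, 5 min; read luminescence.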
Assay [11] can be described thus: Identifying Small Molecule Inhibitors of Pancreatic Cancer Stem Cells (A278, Adherent) (AID 1259361).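 Also: viability read after 48 h compound exposure; nearly all actives have a fitted effect of over 35% in size.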 The procedure, abridged: as §2
Assay [12] can be described thus: NS1 protein of Zika virus - qHTS assay to identify small molecule inhibitors in human HEK 293 cells (AID 1347053). Also: nearly all actives have a fitted effect of over 55% in size. Also: potency is read from the fitted curve at half-maximal effect. Summed up: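 HEK 293; 20 h pre-culture, 37 C/5% CO2; cpd 1 h pre-infection; ZIKV MR766, MOI = 0.5, 24 h, 37 C; TR-FRET NS1 readout (two anti-NS1 Abs); norm. to no-virus vs infected.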
Assay [13] can be described thus: P-glycoprotein substrates identified in KB-3-1 adenocarcinoma cell line, qHTS therapeutic library screen (AID 1346986). Also: nearly all actives have a fitted effect of over 60% in size.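 Also: potency is read from the fitted curve at half-maximal effect; potency is for cytotoxicity meaning loss of cell viability.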 The procedure, abridged:
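Resistance attributable to P-gp was assessed by comparing AC50 in KB-8-5-11 with parental KB-3-1 and by tariquidar reversal. Cells were exposed 72 h and viability read by CellTiter-Glo.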

A short description of assay [14]: Identifying Small Molecule Inhibitors of Pancreatic Cancer Stem Cells (Panc1, Spheroid) (AID 1259359).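 Also: potency is read from the fitted curve at half-maximal effect; compound exposure lasted 48 h before reading.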 Summed up:
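Adherent (2D) versus sphere (3D) formats; spheres generated 14 d in SCM beforehand. Compound transferred by pin tool after 4 h, 48 h incubation, CellTiter-Glo endpoint.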

Several values for one entry are separate records, joined by “and”; a condition that tells them apart may be missing. Equal entries are not always repeated. Records with an inconclusive call do not appear. Some structures have more than one record in an assay (separate samples or runs), and their calls can disagree. Activity calls are given as the source filed them. Calls follow the shape of the dose curve; as a rule, active = well fitted curve in the direction sought with a large enough effect; inconclusive = small, poorly fitted or top-dose-only effect, or another doubt; inactive = no such curve, though single readings can be large; an effect the other way counts as inactive or inconclusive.

`COc1cc(OC2CCN(C)CC2)ccc1Nc1ncc2c(n1)n(C1CCCC1)c(=O)n2C`: the Potency result in [1] and in assay [2] was “inactive” throughout. Moreover, the Potency in assay [3] was 9.35 µM (active); in assay [4], 4.69 µM (active); in assay [5] it was 7.43 µM (active); in [6] it was 4.69 µM (active); in assay [7], 16.6 µM (active); in [8], 20.9 µM (active). For the same compound, the Potency was 2.96 µM (active) in [9] and 3.72 µM (active) in [10].

For the compound `Cc1ccc(S(=O)(=O)Nc2cc(Cl)ccc2C(=O)Nc2nc(-c3ccccc3)cs2)cc1`, the Potency result in assay [1] and in [2] was “inactive” each time. Besides, the Potency was 10.5 µM (active) in [3]; 13.2 µM (active) in [4]; 16.6 µM (active) in assay [5]; 14.8 µM (active) in [6]; 2.64 µM (active) in assay [7]. Besides, the IC50 (viability decrease) in [11] was 3.72 µM (active).

For `CC(C)[C@H](C(=O)Nc1ccc(C(=O)NO)cc1)c1ccccc1`, the Potency entry in [1] and in [2] was “inactive” each time. Besides, the Potency in assay [3] is 0.833 µM (active); in assay [4], 0.662 µM (active); in assay [5], 0.526 µM (active); in assay [6], 0.526 µM (active); in assay [7], 3.72 µM (active); in [9], 0.418 µM (active). In addition, in assay [10], the Potency is 1.48 µM (active). The IC50 (viability decrease) in assay [11] is 0.833 µM (active).

Turning to `CCCCc1nc2cc(C=CC(=O)NO)ccc2n1CCN(CC)CC`, the Potency result in [1], in assay [2] and in [12] was “inactive” each time. The Potency in assay [3] was 0.187 µM (active); in [4] it was 0.372 µM (active); in assay [5], 0.469 µM (active); in assay [6], 0.0935 µM (active); in assay [7], 2.96 µM (active); in assay [10], 7.43 µM (active). The IC50 (viability decrease) in assay [11] was 1.18 µM (active).

For the compound `C=CC(=O)Nc1cccc(Oc2nc(Nc3ccc(N4CCN(C)CC4)cc3OC)ncc2Cl)c1`, the Potency result in assay [1], in [2] and in [9] was “inactive” each time. Besides, the Potency in assay [3] is 0.0187 µM (active); in assay [4], 0.0074 µM (active); in assay [5] it was 0.0209 µM (active); in [6] it was 0.0148 µM (active); in [7], 23.5 µM (active); in [10], “inactive and 20.6 µM (active)”. Also, the Potency in assay [12] is 33.2 µM (active).

With `Cc1cn(-c2cc(NC(=O)c3ccc(C)c(Nc4nccc(-c5cccnc5)n4)c3)cc(C(F)(F)F)c2)cn1`, the Potency entry in assay [1], in assay [2], in assay [3], in assay [4], in assay [5] and in assay [6] was “inactive” throughout. The Potency entry in assay [7] and in assay [8] was “inactive” in each case.

As for `C1Cc2[nH]nc(-c3nn[nH]n3)c2C1`, the Potency entry in [1], in [2], in assay [3], in assay [4], in assay [5] and in assay [6] was “inactive” throughout. The Potency entry in [7], in assay [8], in assay [13], in assay [10] and in [12] was “inactive” throughout. Further, the IC50 (viability decrease) entry in [11] was “inactive”.

As for `Cn1cc(-c2[nH]c3cc(NC(=O)[C@H](N)C4CCCCC4)cc4c3c2C=NNC4=O)cn1`, the Potency result in [1], in assay [2] and in [10] was “inactive” throughout. Besides, the Potency in assay [3] was 0.833 µM (active); in assay [4] it was 0.59 µM (active); in [5], 0.372 µM (active); in assay [6] it was 0.372 µM (active); in assay [7], 14.8 µM (active); in [8] it was 4.18 µM (active). Also, the Potency in assay [12] was 0.332 µM (active). Moreover, the IC50 (viability decrease) in [11] is 2.64 µM (active).

With `Fc1cc(-c2cccc3ncc(-c4cnn(C5CCNCC5)c4)nc23)cc(F)c1CN1CCOCC1`, the Potency entry in assay [1] and in assay [2] was “inactive” throughout. The Potency was 20.9 µM (active) in [3]; 20.9 µM (active) in assay [4]; 20.9 µM (active) in [5]; 18.7 µM (active) in assay [6]; 23.5 µM (active) in assay [7]; 20.9 µM (active) and 20.6 µM (active) in assay [10]. Also, the Potency in [12] was 20.9 µM (active). For the same compound, in assay [11], the IC50 (viability decrease) is 20.9 µM (active).

On to `C#Cc1cccc(Nc2ncnc3cc(OC)c(OCCCCCCC(=O)NO)cc23)c1`, for which the Potency entry in assay [1], in assay [2] and in [12] was “inactive” throughout. Further, the Potency is 0.0209 µM (active) in assay [3]; 0.0743 µM (active) in assay [4]; 0.059 µM (active) in assay [5]; 0.0372 µM (active) in assay [6]; 14.8 µM (active) in [7]; 10.5 µM (active) and 14.6 µM (active) in assay [10]. The IC50 (viability decrease) in assay [11] was 1.18 µM (active).

As for `Cn1c2cc(S(C)=O)sc2c2cnn(Cc3cccc(N)c3)c(=O)c21` (configuration not stated), the Potency entry in [1], in [2], in assay [3], in assay [4], in [5] and in assay [6] was “inactive” each time. The Potency result in assay [7], in [8], in assay [10] and in [12] was “inactive” each time. The IC50 (viability decrease) entry in assay [11] is “inactive”.

Turning to `O=C(NC1CCNCC1)c1[nH]ncc1NC(=O)c1c(Cl)cccc1Cl`, the Potency entry in assay [1], in assay [2] and in assay [10] was “inactive” in each case. For the same compound, the Potency in assay [3] was 0.187 µM (active); in assay [4], 0.264 µM (active); in assay [5], 0.418 µM (active); in [6] it was 0.209 µM (active); in assay [14] it was 1.32 µM (active) and 1.05 µM (active); in [8], 1.05 µM (active). In addition, the Potency was 0.58 µM (active) in assay [13] and 3.72 µM (active) in [12].

Consider `Cc1ccc(C(N)=O)cc1Nc1nccc(-c2cn(C(C)C)c3cnccc23)n1`, for which the Potency result in [1], in assay [2] and in assay [7] was “inactive” each time. Also, the Potency is 14.8 µM (active) in assay [3]; 8.33 µM (active) in assay [4]; 18.7 µM (active) in [5]; 16.6 µM (active) in assay [6]; 20.6 µM (active) in assay [10]. Further, in [11], the IC50 (viability decrease) is 8.33 µM (active).

Regarding `N#Cc1c(O)c2c(-c3ccc(-c4ccccc4O)cc3)csc2[nH]c1=O`, the Potency entry in [1], in [2], in assay [7], in [9], in assay [13] and in assay [10] was “inactive” in each case. For the same compound, the Potency result in [12] was “inactive”. The Potency in assay [3] is 14.8 µM (active); in [4] it was 18.7 µM (active); in [5] it was 20.9 µM (active); in [6], 23.5 µM (active). Also, the IC50 (viability decrease) entry in assay [11] is “inactive”.
